Assay outcomes (PubChem)
Compounds with a hit are over-represented: about 3% of the library has one in this group of screens.
TWEAK Fn14 block – TWEAK-Fn14 signaling inhibition; TWEAK-stimulated Fn14 reporter cells, luciferase luminescence, 8 h; inhibition, % at 10 µM; 2% of 360,000 active; AID 1159606; in the data active means inhibition above about 50%
TROY signal inh – inhibitors of TROY-dependent NF-kB signaling. Q293 LMP1-TROYcd NF-kB luciferase reporter, 4 h. inhibition, % at 10 µM. 0.98% of 360,000 active;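 active means compounds whose plate-normalised and pattern-corrected inhibition of the luciferase reporter signal at the single screening dose is 50% or more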
LMP1 NFkB inh – inhibitors of Epstein-Barr LMP1-induced NF-kappaB reporter; 0.69% of 350,000 active; inhibition, % at 12.5 µM; AID 504558; LMP1-induced NF-kappaB luciferase reporter cells, luminescence; in the data active means inhibition above about 41%; inconclusive means no clear call, values can overlap the other calls;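 further: 0% = neutral control wells and 100% = reference inhibitor control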
MITF TRPM1 inh – inhibitors of MITF-driven TRPM1 promoter in melanoma cells | inhibition, % at 12.5 µM | 0.83% of 330,000 active | SK-MEL-5 TRPM1 promoter luciferase, 24 h;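 active means mean inhibition across replicates of 60% or more, whatever share of single replicates reaches that level; inconclusive means some that reach 60%, reason not given; inactive means mean inhibition across replicates below 60%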
LGR2 antag – blocks bursicon-induced cAMP signaling via Drosophila LGR2 | HEK293 LGR2, CRE-luciferase, bursicon-stimulated, 4 h | 0.35% of 380,000 active | inhibition, % at 9.99 µM;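 active means drop in luminescence signal, shown as inhibition above about 50% in the replicate tests, limit read from the data, passing the limit was not always enough; inconclusive means probably only some replicates passing the limit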;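 further: agonist challenge used bursicon conditioned medium at about half maximal strength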
MITF TRPM1 HTS – activators of MITF-driven TRPM1 promoter activity in SK-MEL-5 cells; activation, % at 12.5 µM; 0.75% of 300,000 active; SK-MEL-5 TRPM1-promoter luciferase, 24 h; % of positive control, neutral wells = 0; AID 588334;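 active means mean activation of at least 80% with every replicate also reaching 80%; inconclusive means mean reaches 80% but some replicate falls short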;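 further: 0% = neutral control wells and 100% = parthenolide positive control wells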
* hit, by the source's call; ? = inconclusive; . = no result shown.

SMILES	TWEAK Fn14 block	TROY signal inh	LMP1 NFkB inh	MITF TRPM1 inh	LGR2 antag	MITF TRPM1 HTS
CN1C(=O)c2cc(NC(=O)c3ccc(C(F)(F)F)cc3)ccc2OC[C@H]2O[C@H](CC(=O)NC3Cc4ccccc4C3)CC[C@@H]21	.	.	.	.	38	.
CO[C@H]1CN(C)C(=O)c2cc(NC(=O)c3ccc(F)cc3)ccc2OC[C@H](C)NC[C@@H]1C	.	.	.	.	-16	.
CCCn1c(=S)[nH]c2cc(C(=O)N3CCN(C(=O)OCC)CC3)ccc2c1=O	-16	-5	3	-2	-11	-1
CCn1c2ccccc2c2cc(C3C(C#N)=C(N)Oc4n[nH]c(COC)c43)ccc21 (stereo not given)	4	-6	92*	10	.	-6
CCOC(=O)C1=C(c2ccccc2)NC(=O)NC1c1ccc(O)c(OCC)c1 (stereo not given)	-12	6	8	-1	-4	0
Cc1ccccc1C(=O)N1CCN(c2ccc(NC(=O)CSc3ccc(Cl)cc3)cc2)CC1	19	46	58*	50	.	-51
Cc1ccc(NC(=S)N/N=C/c2ccc([N+](=O)[O-])s2)cc1	31	-48	38	70*	-23	-71
COc1ccc2c3c(n(C)c2c1)[C@@H](CO)N(S(=O)(=O)c1ccc(C)cc1)CC31CCN(S(=O)(=O)c2ccc(C)cc2)CC1	.	.	.	.	9	.
CCCNC(=O)C[C@@H]1CC[C@@H]2[C@H](COc3ccc(NC(=O)NCC)cc3C(=O)N2C)O1	.	.	.	.	-12	.
CC1(C)CCN2CCC(C)(C)c3c(O)ccc1c32	64*	47	19	64*	8	.
O=C(NCC1CC1)[C@@H]1[C@@H](CO)[C@@H]2Cn3c(ccc(-c4cccnc4)c3=O)[C@H]1N2C(=O)C1CCC1	.	.	.	.	-9	.
CCOC(=O)c1ccc(NC(=O)N2CCCCC2)cc1	0	-21	-15	-97	.	101*
C[C@@H]1CCCCO[C@H](CN(C)CC2CCCCC2)[C@@H](C)CN([C@@H](C)CO)C(=O)c2cc(NS(=O)(=O)c3cn(C)cn3)ccc2O1	.	.	.	.	-9	.
COCCCNC(=O)CN1C(=O)COc2ccc(S(=O)(=O)N3CCOCC3)cc21	-14	1	57*	3	-1	-3
COCCn1c(SCC(=O)NNC(=O)c2ccccc2)nc2ccccc2c1=O	1	80*	2	-7	.	7
O=C(CCc1ccccc1)c1ccc2c(c1)OCCCO2	1	-64	-26	-126	.	122*
CCN1CCN(c2cc(C)c3cc(NC(=S)N4CC(C)CC(C)C4)ccc3n2)CC1 (stereo not given)	14	54*	9	-10	-11	5
COc1ccc(C(=O)NCCn2cc(SCC(=O)NCc3ccco3)c3ccccc32)cc1	45	64*	-4	-3	.	4
COC(=O)CCn1c(C)cc(C(=O)COc2ccccc2C(N)=O)c1C	53*	23	6	12	24	-8
C[C@@H]1CN([C@@H](C)CO)C(=O)c2cc(NS(=O)(=O)c3ccc(F)cc3)ccc2O[C@@H]1CN(C)S(=O)(=O)c1cn(C)cn1	.	.	.	.	8	.
NC(=O)c1ccsc1NC(=O)c1ccc(S(=O)(=O)N2CCCc3ccccc32)cc1	92*	61*	-12	.	17	.
CC(C)NC(=O)NCC[C@@H]1CC[C@@H](NC(=O)CN(C)C)[C@@H](CO)O1	.	.	.	.	12	.
Cc1ccc(/C=N/Nc2nc3ccccc3[nH]2)s1	50*	-57	-118	-36	-84	40
COc1cccc(C#Cc2cnc3c(c2)C(=O)N([C@H](C)CO)C[C@@H](C)[C@H](CN(C)C)O3)c1	.	.	.	.	-6	.
O=C(Nc1ccc2c(c1)OCO2)N[C@H]1CC[C@@H](CCNC(=O)C2CCCCC2)O[C@@H]1CO	.	.	.	.	4	.
SMILES	TWEAK Fn14 block	TROY signal inh	LMP1 NFkB inh	MITF TRPM1 inh	LGR2 antag	MITF TRPM1 HTS
COc1ccc(-c2cn[nH]c2-c2ccc(OC)cc2O)cc1	78*	43	32	6	17	-2
Cc1ccc2nc(NCc3ccccc3)[nH]c2c1	-28	-29	-15	-12	.	11
C[C@@H]1CCCCO[C@@H](CN(C)S(=O)(=O)c2ccc(F)cc2)[C@@H](C)CN([C@H](C)CO)C(=O)c2cc(NC(=O)CCCN(C)C)ccc2O1	.	.	.	.	10	.
O=C(NCCc1ccccc1)c1nccc2ccccc12	-12	-73	2	-78	-13	81*
CC(C)CCNC(=S)Nc1ccc2nc3n(c(=O)c2c1)CCCCC3	-16	1	63*	-16	0	17
CO[C@@H]1CN(C)C(=O)c2cc(NS(=O)(=O)c3ccc(F)cc3)ccc2OC[C@H](C)NC[C@@H]1C	.	.	.	.	2	.
CN1C(=O)c2cc(NC(=O)c3cccs3)ccc2OC[C@H]2O[C@H](CC(=O)NCC(F)(F)F)CC[C@@H]21	.	.	.	.	-2	.
CC(=O)N1[C@H](C(=O)NCc2ccccc2F)[C@@H](CO)[C@@H]2Cn3c(ccc(-c4ccccc4)c3=O)[C@@H]21	.	.	.	.	-11	.
O=C(c1ccccc1)c1nn(-c2ccc(Cl)cc2)c(=O)cc1C(F)(F)F	74*	-48	64*	24	.	-24
CCN(CCN(C)C)C(=O)C1CCN(S(=O)(=O)c2c(C)noc2/C=C/c2ccccc2F)CC1	-58	0	-7	45	-4	-47
Cc1cccc(C(=O)Nc2nc(C)c(C(=O)Nc3ccc4c(c3)CCC4)s2)c1	52*	8	20	12	-44	-13
Cc1ccc(NC(=S)N(CCN2CCOCC2)Cc2cc3cc4c(cc3[nH]c2=O)OCCO4)cc1	4	3	-4	11	-16	-7
O=C(Nc1ccc2c(c1)OCCO2)c1ccccc1Cl	23	-51	2	.	-2	.
CCOc1ccccc1CNC(=O)Cn1nc(C)c2c(C)n(-c3ccc(C)cc3)nc2c1=O	58*	27	23	49	.	-53
Nc1ccc(N=Nc2ccccc2)c(N)n1	12	-85	-13	-90	-67	94*
CCOC(=O)C1CCCCN1C(=O)CCc1c(C)nc2cc(-c3ccccc3)nn2c1C (stereo not given)	69*	9	17	.	-44	.
OC[C@H]1[C@H](c2ccc(C#CC3(O)CCCC3)cc2)[C@H]2CN(Cc3cncnc3)CCCCN21	.	.	.	.	-4	.
CCCCNC(=S)N/N=C/c1cccc(OCC)c1O	-29	-38	-11	-32	-33	29
CO[C@@H]1CN(C)C(=O)c2cc(NC(=O)c3ccccc3F)ccc2OC[C@H](C)NC[C@H]1C	.	.	.	.	-2	.
COc1ccc2c3c(n(C)c2c1)[C@@H](CO)N(C(=O)Nc1ccc(F)cc1)CC31CCN(S(=O)(=O)c2cn(C)cn2)CC1	.	.	.	.	4	.
CSc1ccc(/C=C/C(=O)c2ccc(O)cc2)cc1	16	-38	0	-91	-17	94*
CCc1ccc(NC(=O)Cn2cnc3c(=O)n(C)c(=O)n(C)c32)cc1	10	4	0	3	4	-3
